# Records with an inconclusive call do not appear. Active and inactive are the calls of the source. The calls were made as follows, unless noted: active = hit-call score of the fitted dose curve at least 0.9, where 1 is the maximum; inactive = score below 0.9.
# Legend:
# [1] = Tanguay_ZF_120hpf_DP24: Oregon State University Tanguay Lab 24 Hour Post-fertilization zebrafish Assay for Delayed Development (AID 2284390)
# How it was run: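 Dechorionated 5D wild-type zebrafish embryos exposed statically from 6 hpf, one per well, 0.64% DMSO final, 28 C, sealed and dark. Developmental progression scored at 24 hpf by brightfield as binary present/absent; dead embryos excluded.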
# [2] = Tanguay_ZF_120hpf_CRAN: Oregon State University Tanguay Lab 120 Hour Post-fertilization zebrafish Assay for Craniofacial Malformation (AID 2284397)
# How it was run: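 Dechorionated Tropical 5D wild-type zebrafish embryos, one per well, were statically exposed from 6 to 120 hpf at 28C in 0.64% DMSO, with 5uM trimethyltin chloride as positive control. Craniofacial malformation was scored present/absent by brightfield microscopy, relative to DMSO.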
# [3] = Tanguay_ZF_120hpf_AXIS: Oregon State University Tanguay Lab 120 Hour Post-fertilization zebrafish Assay for Axial Malformation (AID 2284398)
# How it was run: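 Dechorionated 5D wild-type zebrafish embryos exposed statically, one per well, from 6 to 120 hpf at 28C, 0.64% DMSO. Axial malformation scored as present/absent by brightfield microscopy at 120 hpf; dead embryos not scored.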
# [4] = Tanguay_ZF_120hpf_MORT: Oregon State University Tanguay Lab 120 Hour Post-fertilization zebrafish Assay for Mortality (AID 2284399)
# How it was run: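 Dechorionated wild-type Tropical 5D zebrafish embryos, one per well from 6 hpf, static exposure to 120 hpf at 28C in sealed dark plates, 0.64% DMSO final. Mortality scored as binary by brightfield at 24 and 120 hpf.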
# [5] = Tanguay_ZF_120hpf_BRN: Oregon State University Tanguay Lab 120 Hour Post-fertilization zebrafish Assay for Brain Region Malformation (AID 2284402)
# How it was run: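 Dechorionated wild-type Tropical 5D zebrafish embryos exposed statically from 6 to 120 hpf at 28C, one per well, 0.64% DMSO final. Brain malformation scored at 120 hpf by brightfield as present/absent; dead embryos not scored.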
# [6] = Tanguay_ZF_120hpf_TCHR: Oregon State University Tanguay Lab 120 Hour Post-fertilization zebrafish Assay for Touch Responsive (AID 2284403)
# How it was run: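 Dechorionated Tropical 5D wild-type zebrafish embryos, one per well from 6 hpf, were statically exposed to 120 hpf at 28 °C (0.64% DMSO). Touch response was scored present/absent at 120 hpf and not scored in dead larvae.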
# [7] = CCTE_Padilla_ZF_Score.Craniofacial: CCTE's 144 Hour Post-fertilization zebrafish Assay Score for Craniofacial Malformation, Padilla Lab (AID 2284405)
# How it was run: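 Wild-type zebrafish embryos (with chorions), one per well in 10% Hanks', were dosed at 6–8 hpf in sealed plates and kept at 26C. They were rinsed at 5 dpf. At 6 dpf two blinded assessors scored craniofacial malformations by brightfield stereomicroscopy.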
# [8] = CCTE_Padilla_ZF_Score.Spine: CCTE's 144 Hour Post-fertilization zebrafish Assay Score for Spine Malformation, Padilla Lab (AID 2284407)
# How it was run: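 Wild-type zebrafish embryos, one per well in Hanks' solution, dosed at 6–8 hpf in sealed plates at 26C, 14:10 h light:dark; rinsed at 5 dpf. Two blinded assessors scored spinal defects by stereomicroscopy at 6 dpf; fitted versus DMSO.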
# [9] = CCTE_Padilla_ZF_Score.Swim_bladder: CCTE's 144 Hour Post-fertilization zebrafish Assay Score for Swim Bladder Malformation, Padilla Lab (AID 2284408)
# How it was run: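 Wild-type zebrafish embryos, one per well in 10% Hanks', dosed at 6–8 hpf, sealed, reared at 26C and rinsed at 5 dpf. Blinded assessors scored uninflated swim bladder by stereomicroscopy at 6 dpf, relative to DMSO.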
# [10] = CCTE_Padilla_ZF_Score.Position: CCTE's 144 Hour Post-fertilization zebrafish Assay Score for Position, Padilla Lab (AID 2284409)
# How it was run: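 Wild-type zebrafish embryos (with chorions) exposed singly from 6–8 hpf in sealed wells of Hanks' solution at 26C, rinsed at 5 dpf. At 6 dpf, blinded assessors scored abnormal water-column position by brightfield stereomicroscopy, relative to DMSO.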
# [11] = CCTE_Padilla_ZF_Score.General: CCTE's 144 Hour Post-fertilization zebrafish Assay Score for General Malformation, Padilla Lab (AID 2284411)
# How it was run: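 Wild-type zebrafish embryos were plated singly at 6-8 hpf in 10% Hanks' and exposed in sealed wells at 26C until rinsed on 5 dpf. At 6 dpf two blinded assessors scored mortality, hatching and malformations by stereomicroscopy; gain-of-signal versus DMSO.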
# [12] = CCTE_Padilla_ZF_Score.Tail: CCTE's 144 Hour Post-fertilization zebrafish Assay Score for Tail Malformation, Padilla Lab (AID 2284414)
# How it was run: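 Wild-type zebrafish embryos, one per well in 200 uL 10% Hanks', dosed at 6-8 hpf, sealed, and kept at 26 C on a 14:10 h light cycle. Chemical was rinsed out at 5 dpf. Blinded brightfield scoring of tail defects followed at 6 dpf.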
# [13] = CCTE_Padilla_ZF_Score.Any: CCTE's 144 Hour Post-fertilization zebrafish Assay Score for Any Mortality or Malformation, Padilla Lab (AID 2284416)
# How it was run: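 Wild-type zebrafish embryos with chorions, one per well in 10% Hanks' from 6–8 hpf, dosed in sealed plates at 26 C, 14:10 h light:dark; rinsed at 5 dpf; blinded scoring at 6 dpf for death or malformation, versus DMSO.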
# [14] = system: SRY-box transcription factor 17 (SOX17) Protein Expression, Deisenroth Lab, SOX17 (gene 64321); experiment: CCTE_Deisenroth_DEVTOX-GLR_Endo_SOX17: CCTE's DevTox GLR-Endo Assay Evaluation of SRY-box transcription factor 17 (SOX17) Protein Expression, Deisenroth Lab (AID 2284413)
# How it was run: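 Endpoint: % change in SOX17+ fraction (SOX17+ cells / cell count) vs 0.2% DMSO solvent control. RUES2-GLR reporter cells, 48 h endoderm differentiation, two doses at 24 h intervals, high-content fluorescence imaging, 5 fields/well.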
# [15] = system: Brachyury (BRA) Protein Expression, TBXT (gene 6862); experiment: CCTE_Deisenroth_DEVTOX-GLR_Endo_BRA: CCTE's DevTox GLR-Endo Assay Evaluation of Brachyury (BRA) Protein Expression, Deisenroth Lab (AID 2284417)
# How it was run: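 Endpoint is the fraction of BRA reporter-positive cells over total nuclei, corrected by subtracting the 0.2% DMSO value. Chemicals (1 nM - 200 uM, 10 points) were dosed twice during 48 h differentiation of RUES2-GLR cells, read by imaging.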
# [16] = CCTE_Deisenroth_DEVTOX-GLR_Endo_CellCount: Viability Assessment in CCTE's DevTox GLR-Endo Assay, Deisenroth Lab (AID 2284420)
# How it was run: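 Viability in differentiating RUES2-GLR cultures is scored by fluorescent nuclear counts after 48 h and two 24-hourly chemical treatments, as percent change from the 0.2% DMSO control.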
# [17] = system: SRY-box transcription factor 17 (SOX17) Protein Expression, Deisenroth Lab, SOX17 (gene 64321); experiment: CCTE_Deisenroth_DEVTOX-GLR_Pluri_SOX17: CCTE's DevTox GLR-Pluri Assay Evaluation of SRY-box transcription factor 17 (SOX17) Protein Expression, Deisenroth Lab (AID 2284427; active = hit-call score of the fitted dose curve at least 0.9, where 1 is the maximum)
# How it was run: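 Seed cells 24 h; differentiate 48 h, dosing at 0 and 24 h (1 nM - 200 uM); fix, stain nuclei, image 5 fields per well; count SOX17+ cells over total cells and subtract 0.2% DMSO control.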
# [18] = system: SRY-box transcription factor 2 (SOX2) Protein Expression, Deisenroth Lab, SOX2 (gene 6657); experiment: CCTE_Deisenroth_DEVTOX-GLR_Pluri_SOX2: CCTE's DevTox GLR-Pluri Assay Evaluation of SRY-box transcription factor 2 (SOX2) Protein Expression, Deisenroth Lab (AID 2284428)
# How it was run: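 SOX2 expression frequency is scored in a human pluripotent reporter line, RUES2-GLR, exposed to chemicals twice over 48 h. Imaging-based SOX2+ cell percentage is normalized as change versus 0.2% DMSO.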
# [19] = system: Brachyury (BRA) Protein Expression, Deisenroth Lab, TBXT (gene 6862); experiment: CCTE_Deisenroth_DEVTOX-GLR_Pluri_BRA: CCTE's DevTox GLR-Pluri Assay Evaluation of Brachyury (BRA) Protein Expression, Deisenroth Lab (AID 2284429; active = hit-call score of the fitted dose curve at least 0.9, where 1 is the maximum)
# How it was run: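 Human pluripotent RUES2-GLR cells, seeded 24 h, were differentiated 48 h in defined media with two chemical doses at 24-h intervals (10-point, 1 nM - 200 uM). Readout: percent BRA+ cells by fluorescent reporter imaging, minus 0.2% DMSO control.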
# [20] = system: SRY-box transcription factor 2 (SOX2) Protein Expression, Deisenroth Lab, SOX2 (gene 6657); experiment: CCTE_Deisenroth_DEVTOX-GLR_Endo_SOX2: CCTE's DevTox GLR-Endo Assay Evaluation of SRY-box transcription factor 2 (SOX2) Protein Expression, Deisenroth Lab (AID 2284412; active = hit-call score of the fitted dose curve at least 0.9, where 1 is the maximum)
# How it was run: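 RUES2-GLR human pluripotent cells were seeded 24 h, then differentiated 48 h with two chemical exposures 24 h apart. Cells were fixed, nuclei stained and imaged by high-content microscopy. Endpoint is %SOX2+ cells over cell count, minus 0.2% DMSO control; 10-point series 1 nM–200 uM.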
compound,measurement,setting,value
C[Si](C)(C)C(F)(F)C(F)(F)C(F)(F)F,outcome,[1],inactive
same,outcome,[2],inactive
same,outcome,[3],inactive
same,outcome,[4],inactive
same,outcome,[5],inactive
same,outcome,[6],inactive
same,outcome,[7],inactive
same,outcome,[8],inactive
same,outcome,[9],inactive
same,outcome,[10],inactive
same,outcome,[11],inactive
same,outcome,[12],inactive
same,outcome,[13],inactive
NCC(F)(F)C(F)(F)C(F)(F)C(F)(F)F,outcome,[1],inactive
same,outcome,[2],inactive
same,outcome,[3],inactive
same,outcome,[4],inactive
same,outcome,[5],inactive
same,outcome,[6],inactive
same,outcome,[7],inactive
same,outcome,[8],inactive
same,outcome,[9],inactive
same,outcome,[10],inactive
same,outcome,[11],inactive
same,outcome,[12],inactive
same,outcome,[13],inactive
FC(F)C(F)(F)COCC1CO1 (stereo not drawn),outcome,[1],inactive
same,outcome,[2],inactive
same,outcome,[3],inactive
same,outcome,[4],inactive
same,outcome,[5],inactive
same,outcome,[6],inactive
same,AC50,[7],118 µM (active)
same,outcome,[8],inactive
same,AC50,[9],32.2 µM (active)
same,outcome,[10],inactive
same,AC50,[11],9.44 µM (active)
same,outcome,[12],inactive
same,AC50,[13],30.7 µM (active)
CCCC(CCC)C(=O)O,outcome,[14],inactive
same,outcome,[15],inactive
same,outcome,[16],inactive
same,outcome,[17],inactive
same,outcome,[18],inactive
same,outcome,[19],inactive
FC(F)(F)C(F)(F)C(F)(F)C(F)(F)C(F)(F)C(F)(F)I,outcome,[1],inactive
same,outcome,[2],inactive
same,outcome,[3],inactive
same,outcome,[4],inactive
same,outcome,[5],inactive
same,outcome,[6],inactive
same,outcome,[7],inactive
same,outcome,[8],inactive
same,outcome,[9],inactive
same,outcome,[10],inactive
same,outcome,[11],inactive
same,outcome,[12],inactive
same,outcome,[13],inactive
FC(F)(F)COC(OCC(F)(F)F)OCC(F)(F)F,outcome,[1],inactive
same,outcome,[2],inactive
same,outcome,[3],inactive
same,outcome,[4],inactive
same,outcome,[5],inactive
same,outcome,[6],inactive
same,outcome,[7],inactive
same,outcome,[8],inactive
same,outcome,[9],inactive
same,outcome,[10],inactive
same,outcome,[11],inactive
same,outcome,[12],inactive
same,outcome,[13],inactive
O=S(=O)(O)CCC(F)(F)C(F)(F)C(F)(F)C(F)(F)C(F)(F)C(F)(F)F,outcome,[1],inactive
same,outcome,[2],inactive
same,outcome,[3],inactive
same,outcome,[4],inactive
same,outcome,[5],inactive
same,outcome,[6],inactive
same,outcome,[7],inactive
same,outcome,[8],inactive
same,outcome,[9],inactive
same,outcome,[10],inactive
same,outcome,[11],inactive
same,outcome,[12],inactive
same,outcome,[13],inactive
FC(F)=C(F)C(F)(F)C(F)(F)C(F)(F)C(F)(F)C(F)(F)C(F)(F)F,outcome,[1],inactive
same,outcome,[2],inactive
same,outcome,[3],inactive
same,outcome,[4],inactive
same,outcome,[5],inactive
same,outcome,[6],inactive
same,outcome,[7],inactive
same,outcome,[8],inactive
same,outcome,[9],inactive
same,outcome,[10],inactive
same,outcome,[11],inactive
same,outcome,[12],inactive
same,outcome,[13],inactive
S=P(N1CC1)(N1CC1)N1CC1,outcome,[11],inactive
OCCC(F)(F)C(F)(F)C(F)(F)C(F)(F)F,outcome,[1],inactive
same,outcome,[2],inactive
same,outcome,[3],inactive
same,outcome,[4],inactive
same,outcome,[5],inactive
same,outcome,[6],inactive
same,outcome,[7],inactive
same,outcome,[8],inactive
same,outcome,[9],inactive
same,outcome,[10],inactive
same,outcome,[11],inactive
same,outcome,[12],inactive
same,outcome,[13],inactive
NNC(=O)c1ccncc1,outcome,[20],inactive
same,outcome,[14],inactive
same,outcome,[15],inactive
same,outcome,[16],inactive
same,outcome,[17],inactive
same,outcome,[18],inactive
same,outcome,[19],inactive
NC(=O)N1c2ccccc2C=Cc2ccccc21,AC50,[20],16.7 µM (active)
same,AC50,[14],100 µM (active)
same,outcome,[15],inactive
same,AC50,[16],63.4 µM (active)
same,AC50,[17],64.8 µM (active)
same,AC50,[18],23 µM (active)
same,AC50,[19],47 µM (active)
OC(O)(C(F)C(O)(O)C(F)(F)F)C(F)(F)F,outcome,[1],inactive
same,AC50,[2],42.2 µM (active)
same,outcome,[3],inactive
same,outcome,[4],inactive
same,outcome,[5],inactive
same,outcome,[6],inactive
same,AC50,[7],35.5 µM (active)
same,outcome,[8],inactive
same,AC50,[9],32.1 µM (active)
same,AC50,[10],76.9 µM (active)
same,AC50,[11],32.4 µM (active)
same,outcome,[12],inactive
same,AC50,[13],16.9 µM (active)
Nc1ccn([C@@H]2O[C@H](CO)[C@@H](O)[C@@H]2O)c(=O)n1,AC50,[20],4.66 µM (active)
same,AC50,[14],0.539 µM (active)
same,AC50,[15],4.91 µM (active)
same,AC50,[16],0.259 µM (active)
same,AC50,[17],1.68 µM (active)
same,AC50,[18],0.244 µM (active)
same,AC50,[19],1.74 µM (active)
O=C(Cl)C(F)(F)C(F)(F)C(F)(F)C(=O)Cl,outcome,[1],inactive
same,outcome,[2],inactive
same,outcome,[3],inactive
same,AC50,[4],57.6 µM (active)
same,outcome,[5],inactive
same,outcome,[6],inactive
same,outcome,[7],inactive
same,outcome,[8],inactive
same,outcome,[9],inactive
same,outcome,[10],inactive
same,outcome,[11],inactive
same,outcome,[12],inactive
same,outcome,[13],inactive

# Reference: PubChem BioAssay (EPA / NIEHS)
